Potency data for 39 molecules are collected here from PubChem BioAssay (NCATS).

Unmarked numbers belong to inactive results. Cut-off read from the data, not from the text of the source: active = potency below about 10 µM; inactive = the rest.
Potency is the fitted concentration of half-maximal effect.

In the assay the target is Lysosomal acid glucosylceramidase (Homo sapiens) (UniProt P04062). As to the kind of experiment: Glucocerebrosidase-p2 (AID 348). To be noted: purified GBA, blue fluorogenic substrate, 40 min. In short, it runs like this: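 Compounds titrated from 0.6 nM upwards against 0.2 nM enzyme in pH 5.9 citric acid/KH2PO4, taurocholate, tween-20; blue fluorogenic substrate 80 uM, 40 min room temperature, stopped and read Ex 365/Em 440 for AC50.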
Chain of Lysosomal acid glucosylceramidase (Homo sapiens) (P04062 whole entry, looked up): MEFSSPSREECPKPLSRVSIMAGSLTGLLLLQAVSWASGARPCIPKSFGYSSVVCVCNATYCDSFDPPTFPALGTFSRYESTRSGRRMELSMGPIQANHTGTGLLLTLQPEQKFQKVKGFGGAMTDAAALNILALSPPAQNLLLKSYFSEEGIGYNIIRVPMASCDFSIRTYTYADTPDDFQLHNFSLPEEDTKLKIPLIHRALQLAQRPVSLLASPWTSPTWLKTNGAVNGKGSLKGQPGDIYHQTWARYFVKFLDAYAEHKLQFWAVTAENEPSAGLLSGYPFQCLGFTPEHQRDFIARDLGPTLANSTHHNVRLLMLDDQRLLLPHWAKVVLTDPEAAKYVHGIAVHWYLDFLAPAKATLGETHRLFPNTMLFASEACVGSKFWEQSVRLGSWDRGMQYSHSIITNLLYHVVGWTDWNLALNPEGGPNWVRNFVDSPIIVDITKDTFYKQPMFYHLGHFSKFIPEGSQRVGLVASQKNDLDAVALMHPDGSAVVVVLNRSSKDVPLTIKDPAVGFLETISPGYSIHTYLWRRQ
For `Cc1noc(C)c1C(=O)N1CCC[C@@]2(CCN(C(=O)NC(C)C)C2)C1`, the Potency is greater than 11.4 µM.

For the molecule `COCC(=O)N1CCC2(CC1)CN(C(=O)Nc1cccc(C#N)c1)C2`, the Potency was greater than 11.4 µM.

For `Cc1noc(C)c1C(=O)N1CCC2(CCN(C(=O)NC(C)C)CC2)CC1`, the Potency is greater than 11.4 µM.

With `O=C(Nc1ccccc1)N1CC[C@@]2(CCCN(C(=O)c3ccco3)C2)C1`, the Potency was greater than 11.4 µM.

Consider `CC(=O)N1CCC2(CCCN(c3ccccn3)C2)CC1`, for which the Potency was greater than 11.4 µM.

As for `CC(=O)N1CCC2(CCN(Cc3ccncc3)CC2)CC1`, the Potency is greater than 11.4 µM.

Consider `O=C(Nc1cccc(F)c1)N1CCC2(CCNCC2)CC1`, for which the Potency is greater than 11.4 µM.

As for `COCC(=O)N1CCC2(CC1)CN(C(=O)Nc1cccc(F)c1)C2`, the Potency is greater than 11.4 µM.

Turning to `COCC(=O)N1CCC2(CC1)CN(Cc1cc(C(F)(F)F)cc(C(F)(F)F)c1)C2`, the Potency was greater than 11.4 µM.

Consider `COCC(=O)N1CCC2(CCCN(C(=O)Nc3cccc(F)c3)C2)CC1`, for which the Potency was greater than 11.4 µM.

For `COCC(=O)N1CCC2(CC1)CN(C(=O)Nc1ccc(OC)cc1)C2`, the Potency is greater than 11.4 µM.

Consider `Cn1cccc1C(=O)N1CCC2(CC1)CN(C(=O)Nc1ccccc1)C2`, for which the Potency was greater than 11.4 µM.

`COC(=O)N1CCC[C@@]2(CCN(C(=O)Nc3ccccc3)C2)C1`: the Potency is greater than 11.4 µM.

In the case of `O=C(c1ccncc1)N1CCC2(CC1)CN(c1ncccn1)C2`, the Potency was greater than 11.4 µM.

Regarding `CC(C)NC(=O)N1CCC2(CC1)CCN(C(=O)c1ccco1)CC2`, the Potency is greater than 11.4 µM.

For the molecule `O=C(Nc1ccccc1)N1CC2(CCN(C(=O)c3ccco3)CC2)C1`, the Potency is greater than 11.4 µM.

In the case of `COc1ccccc1CN1CCCC2(CCNCC2)C1`, the Potency is greater than 11.4 µM.

As for `COC(=O)N1CCC[C@@]2(CCN(c3ccccn3)C2)C1`, the Potency is greater than 11.4 µM.

For the molecule `Cn1cccc1C(=O)N1CCC2(CCN(C(=O)Nc3cccc(F)c3)CC2)CC1`, the Potency is greater than 11.4 µM.

In the case of `O=C(c1csnn1)N1CCC2(CC1)CN(Cc1cc(C(F)(F)F)cc(C(F)(F)F)c1)C2`, the Potency is greater than 11.4 µM.

With `O=C(Nc1ccccc1)N1CCC2(CC1)CCN(C(=O)c1csnn1)CC2`, the Potency is greater than 11.4 µM.

Take `CN1CCC2(CC1)CCN(C(=O)c1cc(C(F)(F)F)cc(C(F)(F)F)c1)CC2`: the Potency is greater than 11.4 µM.

For `CC(=O)N1CCC2(CCN(Cc3nccs3)CC2)CC1`, the Potency was greater than 11.4 µM.

In the case of `COc1ccccc1CN1CCC2(CC1)CCN(C(C)=O)CC2`, the Potency was greater than 11.4 µM.

Regarding `CS(=O)(=O)N1CCC2(CCN(C(=O)Nc3cccc(C#N)c3)CC2)CC1`, the Potency was greater than 11.4 µM.

In the case of `COc1ccc(NC(=O)N2CCC3(CC2)CCN(C(=O)c2cnccn2)CC3)cc1`, the Potency is greater than 11.4 µM.

`O=C(c1ccco1)N1CCC2(CC1)CCN(c1ccccc1)CC2`: the Potency is greater than 11.4 µM.

As to `COc1ccc(NC(=O)N2CC[C@@]3(CCCNC3)C2)cc1`, the Potency was greater than 11.4 µM.

In the case of `Cc1noc(C)c1C(=O)N1CCC[C@@]2(CCN(c3ncccn3)C2)C1`, the Potency was greater than 11.4 µM.

On to `COC(=O)N1CCC2(CC1)CN(C(=O)Nc1ccccc1)C2`, for which the Potency was greater than 11.4 µM.

As for `COCC(=O)N1CCC2(CC1)CCN(C(=O)Nc1cccc(F)c1)CC2`, the Potency was greater than 11.4 µM.

Regarding `O=C(Nc1ccccc1)N1CCC2(CC1)CCN(C(=O)c1cnccn1)CC2`, the Potency is greater than 11.4 µM.

Turning to `COC(=O)N1CCC2(CCN(Cc3nccs3)CC2)CC1`, the Potency was greater than 11.4 µM.

`COc1ccc(NC(=O)N2CC3(CCN(C(=O)c4ccco4)CC3)C2)cc1`: the Potency is greater than 11.4 µM.

In the case of `COc1ccc(NC(=O)N2CC3(CCN(C(=O)c4c(C)noc4C)CC3)C2)cc1`, the Potency is greater than 11.4 µM.

Turning to `CC(C)NC(=O)N1CC[C@@]2(CCCN(C(=O)c3cccn3C)C2)C1`, the Potency was greater than 11.4 µM.

With `FC(F)(F)c1cc(CN2CC3(CCNCC3)C2)cc(C(F)(F)F)c1`, the Potency is greater than 11.4 µM.

With `O=C(Nc1cccc(F)c1)N1CC2(CCN(S(=O)(=O)c3ccccc3)CC2)C1`, the Potency is greater than 11.4 µM.

With `COCC(=O)N1CCC[C@@]2(CCN(c3ncccn3)C2)C1`, the Potency is greater than 11.4 µM.
